Measured values published in the supplement of paper PMC9446081.
± gives the standard deviation of the averaged measurements.

molecular target: MurC (UniProt C4ZRI6); assay: relative enzymatic activity vs untreated control (fraction); higher = less inhibition; conditions: 100 µM; incubation time: 2 h at 37 C
Experimental: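 In vitro enzymatic inhibition assays (ProFoldin kits) for 12 purified essential E. coli enzymes or complexes, each treated with 218 active antibacterial compounds at 100 µM for 2 h at 37°C. Read-outs were fluorescence or absorbance (phosphate detection, dye binding), converted to activity via standard curves and expressed relative to untreated DMSO controls.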

Sequence of MurC (C4ZRI6 whole entry, looked up): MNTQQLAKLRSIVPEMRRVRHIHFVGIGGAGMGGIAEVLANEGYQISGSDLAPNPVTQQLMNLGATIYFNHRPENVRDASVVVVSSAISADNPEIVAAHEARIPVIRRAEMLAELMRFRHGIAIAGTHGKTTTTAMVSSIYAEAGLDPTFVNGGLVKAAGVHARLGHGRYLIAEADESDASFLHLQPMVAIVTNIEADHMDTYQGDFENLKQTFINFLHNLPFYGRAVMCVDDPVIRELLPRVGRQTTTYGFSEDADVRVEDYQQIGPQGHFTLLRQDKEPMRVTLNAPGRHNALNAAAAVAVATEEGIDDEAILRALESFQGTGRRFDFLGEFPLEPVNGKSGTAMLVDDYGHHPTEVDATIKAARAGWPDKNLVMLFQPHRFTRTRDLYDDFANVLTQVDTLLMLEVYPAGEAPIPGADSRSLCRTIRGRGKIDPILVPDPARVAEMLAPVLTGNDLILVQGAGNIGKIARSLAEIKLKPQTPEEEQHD

Compound | relative enzymatic activity
COc1ccc(Cc2cnc(N)nc2N)cc1OC | 1.1 ± 0.079
NCC[C@H](O)C(=O)N[C@@H]1C[C@H](N)[C@@H](O[C@H]2O[C@H](CN)[C@@H](O)[C@H](O)[C@H]2O)[C@H](O)[C@H]1O[C@H]1O[C@H](CO)[C@@H](O)[C@H](N)[C@H]1O | 1.05 ± 0.11
O=[N+]([O-])c1ccc(O)c2ncccc12 | 1.046 ± 0.004
NC[C@H]1O[C@H](O[C@H]2[C@H](O)[C@@H](O[C@H]3O[C@H](CO)[C@@H](O)[C@H](N)[C@H]3O)[C@H](N)C[C@@H]2N)[C@H](N)[C@@H](O)[C@@H]1O | 0.9682 ± 0.0015
CN(C)[C@@H]1C(=O)[C@@H](C(N)=O)C(=O)[C@@]2(O)C(=O)[C@H]3C(=O)c4c(O)ccc(Cl)c4[C@@H](O)[C@H]3C[C@@H]12 | 1.009 ± 0.01
CCn1cc(C(=O)O)c(=O)c2cc(F)c(N3CCNCC3)cc21 | 1 ± 0.082
CC(=O)OCC1=C(C(=O)[O-])N2C(=O)C(NC(=O)Cc3cccs3)C2SC1.[Na+] (stereo not given) | 1.08 ± 0.043
CN[C@H]1CN(c2ccc3c(=O)c(C(=O)O)cn(-c4nccs4)c3n2)C[C@@H]1OC | 1.035 ± 0.0069
CO/N=C(\C(=O)N[C@@H]1C(=O)N2C(C(=O)O)=C(C)CS[C@H]12)c1csc(N)n1 | 0.884 ± 0.037
O=C([O-])CCC(=O)OCC(NC(=O)C(Cl)Cl)C(O)c1ccc([N+](=O)[O-])cc1.[Na+] (stereo not given) | 1.01 ± 0.081
Cc1cc(=O)c(C(=O)N[C@@H](C(=O)N[C@@H]2C(=O)N3C(C(=O)O)=C(CSc4nnnn4C)CS[C@H]23)c2ccc(O)cc2)c[nH]1 | 1.18 ± 0.11
N[C@@H](C(=O)N[C@@H]1C(=O)N2C(C(=O)O)=C(Cl)CS[C@H]12)c1ccccc1 | 0.902 ± 0.062
Oc1c(Cl)cc(Cl)c2cccnc12 | 0.928 ± 0.088
CCCN1C[C@H](C)[C@@H](O)[C@](C)(O)[C@@H](CC)OC(=O)[C@H](C)[C@@H](O[C@H]2C[C@@](C)(OC)[C@@H](O)[C@H](C)O2)[C@H](C)[C@@H](O[C@@H]2O[C@H](C)C[C@H](N(C)C)[C@H]2O)[C@](C)(O)C[C@H]1C | 1.02 ± 0.024
CO/N=C1\CN(c2nc3c(cc2F)c(=O)c(C(=O)O)cn3C2CC2)C[C@@H]1CN | 0.717 ± 0.047
COC1(NC(=O)CSCC#N)C(=O)N2C(C(=O)[O-])=C(CSc3nnnn3C)CSC21.[Na+] (stereo not given) | 1.59 ± 0.09
NCCCC[C@H](NC(=O)[C@@H](NC(=O)[C@H](Cc1c[nH]c2ccccc12)NC(=O)[C@H](CCCCN)NC(=O)[C@H](CCCCN)NC(=O)[C@H](Cc1c[nH]c2ccccc12)NC(=O)[C@H](Cc1c[nH]c2ccccc12)NC(=O)[C@H](CCCCN)NC(=O)[C@@H](N)CCCCN)C(c1ccccc1)c1ccccc1)C(N)=O | 0.995 ± 0.015
Nc1nc(C(=CCC(=O)O)C(=O)NC2C(=O)N3C(C(=O)O)=CCSC23)cs1 (stereo not given) | 0.885 ± 0.2
O=C1CN(N=Cc2ccc([N+](=O)[O-])o2)C(=O)N1 | 1.051 ± 0.0033
O=C(O)c1cn(C2CC2)c2cc(N3CCNCC3)c(F)cc2c1=O | 1.03 ± 0.014

Compound | relative enzymatic activity
NCC1OC(OC2C(N)CC(N)C(OC3OC(CO)C(O)C(N)C3O)C2O)C(N)CC1O (stereo not given) | 1.11 ± 0.046
CC(C)(ON=C(C(=O)NC1C(=O)N2C(C(=O)[O-])=C(C[n+]3ccccc3)CSC12)c1csc(N)n1)C(=O)O (stereo not given) | 0.704 ± 0.14
COc1cc(Cc2cnc(N)nc2N)cc(OC)c1OC | 1.03 ± 0.086
CC(C)[C@@H](CC[C@@H](C)[C@H]1CC[C@H]2[C@@H]3[C@H](O)C[C@H]4C[C@@H](NCCCNCCCCN)CC[C@]4(C)[C@H]3CC[C@]12C)OS(=O)(=O)O | 0.882 ± 0.078
CC(NCCCc1cccc(C(F)(F)F)c1)c1cccc2ccccc12.Cl (stereo not given) | 0.985 ± 0.092
CN[C@@H]1[C@H](O)[C@H](NC)[C@H]2O[C@@]3(O)C(=O)C[C@@H](C)O[C@H]3O[C@@H]2[C@H]1O | 0.955 ± 0.11
N[C@@H]1CC[C@@H](c2ccc(Cl)c(Cl)c2)c2ccccc21 | 0.806 ± 0.12
CC[C@H]1OC(=O)[C@H](C)[C@@H](O[C@H]2C[C@@](C)(OC)[C@@H](O)[C@H](C)O2)[C@H](C)[C@@H](O[C@@H]2O[C@H](C)C[C@H](N(C)C)[C@H]2O)[C@](C)(OC)C[C@@H](C)C(=O)[C@H](C)[C@@H](O)[C@]1(C)O | 1.01 ± 0.14
COc1cc2c(cc1OC)C(=O)C(CC1CCN(Cc3ccccc3)CC1)C2.Cl (stereo not given) | 0.993 ± 0.29
Cc1cn([C@H]2C[C@H](N=[N+]=[N-])[C@@H](CO)O2)c(=O)[nH]c1=O | 1.08 ± 0.11
CC1(C)S[C@@H]2[C@H](NC(=O)[C@H](NC(=O)N3CCNC3=O)c3ccccc3)C(=O)N2[C@H]1C(=O)O | 0.907 ± 0.097
CN(C)CCC=C1c2ccccc2COc2ccc(CC(=O)O)cc21.Cl | 0.905 ± 0.018
C[C@H]1c2cccc(O)c2C(=O)C2=C(O)[C@]3(O)C(=O)[C@@H](C(N)=O)C(=O)[C@@H](N(C)C)[C@@H]3[C@@H](O)[C@@H]21 | 0.97 ± 0.064
O=C(O)c1c(O)c2c([nH]c1=O)CCCC2 | 0.602 ± 0.36
CON=C(C(=O)NC1C(=O)N2C(C(=O)O)=C(C[N+]3(C)CCCC3)CSC12)c1csc(N)n1.[Cl-] (stereo not given) | 0.984 ± 0.032
Cc1oc(=O)oc1CN1CCN(c2cc3c(cc2F)c(=O)c(C(=O)O)c2n3C(C)S2)CC1 (stereo not given) | 0.821 ± 0.066
CCC(C)CCCCC(=O)NC(CCN)C(=O)NC(C(=O)NC(CCN)C(=O)NC1CCNC(=O)C(C(C)O)NC(=O)C(CCN)NC(=O)C(CCN)NC(=O)C(CC(C)C)NC(=O)C(Cc2ccccc2)NC(=O)C(CCN)NC1=O)C(C)O.O=S(=O)(O)O (stereo not given) | 0.986 ± 0.057
N[C@@H]1CN(c2c(F)cc3c(=O)c(C(=O)O)cn([C@@H]4C[C@@H]4F)c3c2Cl)CC12CC2 | 0.971 ± 0.044
NCCONC(=O)[C@@H]1CC[C@@H]2CN1C(=O)N2OS(=O)(=O)O | 0.944 ± 0.034
CC(C)CCCC(=O)N[C@@H](CCNCS(=O)(=O)O)C(=O)N[C@H](C(=O)N[C@@H](CCNCS(=O)(=O)O)C(=O)N[C@H]1CCNC(=O)[C@H]([C@@H](C)O)NC(=O)[C@H](CCNCS(=O)(=O)O)NC(=O)[C@H](CCNCS(=O)(=O)O)NC(=O)[C@H](CC(C)C)NC(=O)[C@H](CC(C)C)NC(=O)[C@H](CCNCS(=O)(=O)O)NC1=O)[C@@H](C)O | 1.16 ± 0.21
